PubChem BioAssay AID1508600 (Functional Genomics Laboratory (NCATS/FGL), 2020)
About 3,700 (7%) of roughly 53,000 sequences were called active. Many of the other results were omitted from the sample, so actives are more common in it than they were. Values without a mark were called inactive.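 The calls were made as follows: active = gene knockdowns whose robust z-score for IL-1 alpha signal is at least 2 or at most -2, so actives lie on both sides; inactive = the rest.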

assay: Components of the Cytosolic LPS Sensing Pathway: Gene Identification via Genome-wide siRNA Screen; conditions: RAW264.7 macrophages, IL-1a HTRF, actives lie on both sides, screened at 100 nM (by protocol), cells primed 5 h with Pam3CSK4 first;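 also: robust z of the log signal after scaling to non-targeting control siRNA wells of the plate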
Outline: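 Using IL-1a HTRF as read-out, the screen measured release from RAW264.7 cells after 48h siRNA knockdown (100 nM), 5 h Pam3CSK4 priming and 24 h cytosolic LipidA. Values were expressed relative to negative-control wells as robust z-scores.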

Sequence | z-score
GGAUCUUCCAAGUUGUCUGTT against Srm | 2.42 (active)
GCAUGUCGUCUGAGAAAGUTT against Pgr | -0.748
GGAAUUAGAGACUGCGGAATT against Zfp821 | 0.422
CGCGAGCUCAGAAUACAUGTT against Btn1a1 | 2.5 (active)
GGAUGAGUUUUUAAAGUCATT against Otop2 | -0.883
CGAGGAUUUCUAUCCUGACTT against Ascc1 | -0.764
CCAGUAAAAAUUGAAGGCUTT against Capza2 | 0.565
CCUGACAGUAGUUACUAUUTT against Olfr1154 | -0.945
GCUGUUUGACUACAUAAUCTT against Melk | 0.275
CCAGUUGUGUGAAUUAUGUTT against Psmd2 | -2
GGGAGUUAAACUUCUCUGCTT against Tlr13 | -0.0637
GCAUGCAAAUCUCCUCUAATT against Sema3b | -0.116
CCCGGUUGUCUGGAUAUGATT against Map3k3 | -2.39 (active)
GGAAGAAAAAAACUUCGUUTT against Gabrg3 | 0.186
GCAAGACCCUUCGAGUGAATT against Nkd2 | -1.2
GGACCUUUUAUCUGAAAUGTT against Papln | 1.54
CCUCAUGCAGUUAAAUAUGTT against Kera | -1.56
GGCACAGAUUGUGGUGAAGTT against Ccdc43 | -0.518
GGGCAACUGUACGUACCAUTT against Cd93 | 0.0137
GGUUAGUCGACAGAAACAATT against Poteg | -1.11
GGAAACCUGCUCAUAGUGGTT against Olfr1188 | 0.54
AACCAGAGGUCCUAAAUACTT against Mmp28 | -0.948

Sequence | z-score
GCAACCUGUCCCUUCUUGATT against Olfr225 | 1.53
GGGAAAUGUUUUCCAAAGATT against Tep1 | 0.776
GCUACUCAUUUAGCAGAGATT against Olfr76 | -0.887
CCGAAAGGCUGGUACAUUCTT against Kin | -0.494
GGUUGUACCUACAACAGAUTT against Tiprl | -0.773
GCGAUGGACUCAAAAAACUTT against Ehd3 | 0.0497
GGCUCUUCUUAUGCACCCUTT against Pdyn | -0.543
GUACCUGAAUUGCUACCGATT against Ly6g5c | 0.8
GGUUGUUUUGGAAUUGAUATT against Smu1 | -2.82 (active)
GGUUAUUAAGUAGCUUUUCTT against Dtx1 | 1.64
GGGAUAAAGAGCAAAGAAUTT against Trdv2-2 | -0.466
GCGGCUCAAACUCAUUUUGTT against Gm4841 | 1.21
GCCUCUCAUUAGCAGUCAATT against Fbxl15 | -1.92
GCUUUUUGACUACGUAGCCTT against Hkdc1 | 0.0141
GGGAACAAAUUCAUUGUAUTT against Eny2 | 2.26 (active)
GGGUGUUCCAGAAGUAUCUTT against Lars2 | -1.76
CCGUACGAUGAUAAUACCATT against Clec4a3 | 2.29 (active)
GGUCUGUAUGAAGACAUUATT against Pdss1 | -1.16
GCUAGUCUACCCAAGUGACTT against Dennd6b | 4.35 (active)
GGAAGAUUAUAUUGAGAGATT against Bnip3 | 1.11
GGCUUUACUUCUUGCUGUGTT against Olfr1412 | -0.918
GGUUGUGAGUGAGAACACUTT against Prss35 | 0.738

Sequence | z-score
GGAGAUUGGGAUCAAUUAGTT against Sall3 | 0.576
GCCUGGAUUAUAGGAUCACTT against Tmem208 | -1.45
GGGCUGGUCAUUUACUAAGTT against Cdh22 | 1.32
GGUGAACCCUUUGAGGAAGTT against Gstt3 | -0.42
GCUGGCUAGAAUCUUACCCTT against Aph1c | 0.554
GGCUGGUGGAUAAUGAUUGTT against Tmem50b | 2.18 (active)
GCAUACCUAUUCACGUACGTT against Slc7a4 | -0.475
GGAAAUGUACAAGACUGAUTT against Anxa2 | 2.29 (active)
GGAGUAGUAGCUGAAUUUGTT against Abcc3 | 0.317
GCAGUGAUCCGGAACAAAUTT against Tmc3 | -0.455
GGGACUACCAUUUGUUAAUTT against Tktl1 | 0.751
GCCUGGAGAAGUGAACUCUTT against Tll1 | -1.65
CCUCAAUGAAGACCCAUUATT against Kif1b | -1.35
GGCGGUGAUGGAAUGAACATT against Plod2 | 0.706
GCCAGAUCUUUAUAUCCCGTT against Gdi2 | -0.094
GCUAUGUAAGACAUUUAACTT against Ccdc162 | 1.6
GGUUGAACAUAAGCACAAUTT against Cdkn2aip | -0.42
GCUGUCUCGUCAUUUAAGATT against Dym | -0.461
GAUGAAGAGGCAGGCCAAGTT against Nkx2-4 | 2.63 (active)
GGUGAAGAAAGCACUAGUUTT against Olfr979 | -0.873
GCAGGAUGCAGCGAUAGUUTT against Slc2a6 | -0.952
CCGUGUGACAUUUGAGUAUTT against Crhbp | 1.42

Sequence | z-score
GCAAAUUCCAGUGAAAGCCTT against Papola | 1.12
GGAUGAAGAGCAUAACAGUTT against Sft2d2 | -0.95
GGUAGAUGGCAUCUACUAUTT against Josd2 | 0.663
GGACCAGCUUUUCAACAUUTT against F8 | 0.141
GCUUUUAGGCCUCCAAAAGTT against Lmnb2 | 1.15
GGAAUGUGAGCUUAUCAUATT against Tlr1 | -0.965
ACAUGACAAACAACACUAUTT against Olfr960 | -0.891
GGUUGCUAUUAUUAUUGGATT against Fnbp4 | 0.678
CGACGAGGAAUAACCUCUCTT against Myh6 | 2.05 (active)
GGUCUUGGAGUUGCUAAUUTT against Med4 | 2.63 (active)
GCCAAUGACCCAAAUUCUATT against Ppip5k1 | 0.812
CCCGACCACGUGUUUAUUGTT against Tnfsf12 | -1.68
GGCAAAGUGUCCCUCCGAATT against Skint7 | 2.06 (active)
GGAAUAUCGGACUUUUUCATT against Mis18bp1 | 0.635
GGGUUUUUUUUUUCCUUCCTT against Hsd17b1 | -0.0306
GGAAAUCGAGGACUUAUACTT against Wnk4 | 3.54 (active)
CCUACACUAAAAUUCACCATT against Muc15 | -0.549
CCCACCAGUAAGGAGUUCATT against Dido1 | -0.177
CCUAGGGCUUUAGCUCUGATT against Msc | -0.75
GCAAAAUUAUCAGUGAGGATT against Nt5c3b | -2.54 (active)
CCGUAUGUAACCAUCAAAGTT against Ncf1 | 0.281
CCUAAUUGUAGUAGUACUATT against Olfr117 | -0.955

Sequence | z-score
CCCAAAACGGUAGCUUAAGTT against Rcc1 | -0.0143
GCCACGGGUAUAUCUAUAGTT against Tigd4 | -0.296
GCCAUGAUUUUCAUGUACGTT against Olfr711 | 0.241
GGAGACAUAUGAGACUCUGTT against Fcer1g | 0.156
CCUUGUAGUAAUAGGGAUGTT against Olfr116 | 0.681
GGGAUACAAUGUAACAUACTT against L1cam | -0.0915
GCAGACAAUAUCUCUGAAUTT against Olfr459 | -0.942
CCUCGGUCAGAUUCCUGAUTT against Phpt1 | 0.101
GGCUAAUCACCAAUUUCUUTT against Derl2 | -1.19
CCUUAGGAUUUGAACGCGUTT against Cutc | -0.554
GGCGGUCUUUAAGAUGCUCTT against Ubl7 | 2.12 (active)
GGUGAUCUUAGAUUUGAUUTT against Qsox2 | -0.401
GUUGAUGGAAACCAUGGAATT against Phf11d | -0.504
CCUUUCUUGUGUUUACAGGTT against P2ry6 | -0.347
GGCAACACGAUGCAGCAGUTT against Fam50a | -0.36
GGAUCAAAAGGUGAAUGCUTT against Vmn1r67 | -2.54 (active)
CCGCUGUUUUCAACUGUGCTT against Asb10 | -0.773
GCUAUGUGUUGAUUUAAAGTT against Pdk1 | 0.422
GGGACAUAUUGUUUCCCUUTT against Tmco5b | 0.777
